Assay outcomes from PubChem.
Cruzain inh Det = blocks cruzain activity in presence of Triton detergent | purified cruzain, Z-FR-AMC fluorescence, 0.01% Triton | Potency, µM, without a hit: max response, negative = inhibition, most hits filed as inhibitors | P25779 | actives 0.43% (n = 200,000); active = well fitted curve in the direction sought with a large enough effect; inconclusive = small, poorly fitted or top-dose-only effect, or another doubt; inactive = no such curve, though single readings can be large; an effect the other way counts as inactive or inconclusive;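 also: potency is read from the fitted curve at half-maximal effect; plate controls were neutral wells for no effect and buffer without enzyme for full effect; nearly all actives have a fitted effect of over 40% in size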
Target sequence (P25779 123-467 limits assumed): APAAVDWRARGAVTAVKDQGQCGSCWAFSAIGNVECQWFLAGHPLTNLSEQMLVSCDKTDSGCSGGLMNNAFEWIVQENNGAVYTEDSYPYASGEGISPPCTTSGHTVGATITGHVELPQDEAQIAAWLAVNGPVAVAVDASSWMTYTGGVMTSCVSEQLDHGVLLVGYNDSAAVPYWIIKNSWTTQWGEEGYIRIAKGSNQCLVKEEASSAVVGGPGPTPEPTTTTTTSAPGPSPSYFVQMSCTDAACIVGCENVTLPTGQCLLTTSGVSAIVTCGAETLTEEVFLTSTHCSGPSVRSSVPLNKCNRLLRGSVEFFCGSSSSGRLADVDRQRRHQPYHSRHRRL
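Steps: dispense cruzain (1.5 nM final) in acetate buffer pH 5.5 with DTT and 0.01% Triton X-100; pin-transfer compounds; incubate 15 min RT; add Z-FR-AMC (2 uM final); read fluorescence every 30 s, using the 60 s intensity change.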
Cruzain noTriton = cruzain (T. cruzi) inhibition without detergent. P25779. Potency, µM, inactives show max response, negative = inhibition, most hits filed as inhibitors. actives 2.3% (n = 200,000). purified cruzain, Z-FR-AMC fluorescence, no detergent; active = well fitted curve in the direction sought with a large enough effect; inconclusive = small, poorly fitted or top-dose-only effect, or another doubt; inactive = no such curve, though single readings can be large; an effect the other way counts as inactive or inconclusive;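 also: potency is read from the fitted curve at half-maximal effect; plate controls were enzyme without inhibitor for no effect and buffer without enzyme for full effect; nearly all actives have a fitted effect of over 40% in size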
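Purified cruzain at 1.5 nM, pre-incubated 15 min with compound at room temperature in 100 mM sodium acetate pH 5.5, 5 mM DTT, 0.00005% Triton X-100. Reaction started with 2 uM Z-FR-AMC; AMC fluorescence increase over 60 s gives rate.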
NS1 inh = influenza NS1 inhibition. actives 0.4% (n = 270,000). AID 2326. Potency, µM (doses to about 46.1 µM), inactives show top-dose activity, positive = more growth; also: potency is read from the fitted curve at half-maximal effect; actives are rising curves; nearly all actives have a fitted effect of over 50% in size
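Compounds were scored for reversing the slow growth caused by influenza A NS1 in S. cerevisiae, measured by optical density at 600 nm. Assay medium contained 2% galactose at pH 6.0; NS1-free yeast of the same strain were the positive control.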
Flu NS1 inh = validation of influenza NS1 protein function inhibitors | 1,400 tested, under 10 active | influenza NS1 function cell assay, 15-point titration | activity change, negative = inhibition, % at 32.9 µM | shares compounds with NS1 inh; also: 0% is about no effect
The depositor's hits bear a star. Only a selection was taken, and hits are over-represented in it overall. Unless noted, calls follow the shape of the full dose curve.

How did CCC(=O)Nc1nnc(Sc2ccc(N(C)C)cc2)s1 do in these assays?
Cruzain inh Det: 1%; Cruzain noTriton: -12%; NS1 inh: 1%

Results for c1ccc(-c2ccc(OCCCNC3CCCC3)cc2)cc1 ?
NS1 inh: -7%

What do the screens show for `C=CCn1c(=NC(=O)c2cc(-c3cccs3)nc3ccccc23)sc2cc(S(N)(=O)=O)ccc21`?
Cruzain inh Det: -4%; Cruzain noTriton: inconclusive; NS1 inh: inconclusive

What do the screens show for `CCOc1cc(C(=O)NCCc2ccc(S(N)(=O)=O)cc2)cc(OCC)c1OCC`?
NS1 inh: 3%

How did Clc1ccc(N2CCN(c3ncnc4c3oc3ccccc34)CC2)cc1 do in these assays?
Cruzain inh Det: 1%; Cruzain noTriton: 9%; NS1 inh: inconclusive; Flu NS1 inh: -3

What do the screens show for `COc1cc2c(cc1OC)/C(=C/C(=O)N1CCOCC1)NC(C)(C)C2`?
Cruzain inh Det: -16%; Cruzain noTriton: 0%; NS1 inh: inconclusive; Flu NS1 inh: 1

What do the screens show for `CCOc1ccc(C(C#N)N2CCOCC2)cc1OC` (stereo unspecified)?
Cruzain inh Det: -1%; Cruzain noTriton: 4%; NS1 inh: 16µM*; Flu NS1 inh: inconclusive

How did COc1cc(NC(=O)c2cc3sccc3n2C)cc(OC)c1 do in these assays?
Cruzain inh Det: -4%; Cruzain noTriton: inconclusive; NS1 inh: -49%

What do the screens show for `Cc1cccc(NC(=O)CN2C(=O)N/C(=C/c3cc(C)n(C(C)C)c3C)C2=O)c1`?
Cruzain inh Det: -4%; Cruzain noTriton: -20%; NS1 inh: 26%

How did CC(C)N1CCC(n2nccc2NC(=O)c2ccc3c(c2)OCO3)CC1 do in these assays?
NS1 inh: 9%

Results for CC1=N/C(=C\c2ccc([N+](=O)[O-])cc2)C(=O)N1c1cc(Cl)ccc1C ?
Cruzain inh Det: 3%; Cruzain noTriton: -10%; NS1 inh: 13%

What do the screens show for `CN(C)c1ccccc1C(=O)c1ccccc1N(C)C`?
Cruzain inh Det: -18%; Cruzain noTriton: -2%; NS1 inh: 8.9µM*; Flu NS1 inh: 5

Results for O=C(CCN1C(=O)C2CC=C(Cl)CC2C1=O)Nc1ccccc1O (stereo unspecified) ?
Cruzain inh Det: 2%; Cruzain noTriton: -1%; NS1 inh: inconclusive; Flu NS1 inh: 9

How did C(=N\Nc1nc2ccccc2s1)/c1cccs1 do in these assays?
Cruzain inh Det: -5%; Cruzain noTriton: -2%; NS1 inh: -15%

How did O=C1NC(=O)C2(Cc3ccccc3N3CCCC32)C(=O)N1c1ccc(Cl)cc1 (stereo unspecified) do in these assays?
Cruzain inh Det: -9%; Cruzain noTriton: 5%; NS1 inh: 11µM*; Flu NS1 inh: 16

How did CNC(=O)COC(=O)c1ccc2c(c1)S(=O)(=O)c1ccccc1C2=O do in these assays?
NS1 inh: 6%

Results for CN(C)c1ccc(C(CNC(=O)c2ccccc2)N2CCc3ccccc32)cc1 (stereo unspecified) ?
Cruzain inh Det: -28%; Cruzain noTriton: inconclusive

How did COc1ccc(/C=N/NC(=O)Cn2nc([N+](=O)[O-])cc2C)c(OC)c1OC do in these assays?
NS1 inh: 2%

What do the screens show for `Cc1ccc(C(=O)N/C(=C\c2ccc(Cl)cc2)C(=O)NCC2CCCO2)cc1` (stereo unspecified)?
Cruzain inh Det: -1%; Cruzain noTriton: -6%; NS1 inh: 10%

How did Cc1cccc(NC(=O)Cn2c(=O)n(CCc3c[nH]c4ccccc34)c(=O)c3cccnc32)c1 do in these assays?
Cruzain inh Det: -2%; Cruzain noTriton: 25µM*; NS1 inh: 4µM*; Flu NS1 inh: -4

What do the screens show for `O=[N+]([O-])c1ccc(OCc2nnc(-c3ccccc3)o2)cc1`?
NS1 inh: -6%

Results for COCC(=O)Nc1ccc2nc3n(c(=O)c2c1)CCCCC3 ?
NS1 inh: inconclusive; Flu NS1 inh: -5

What do the screens show for `O=C(c1ccccc1F)N1CCOCC1`?
NS1 inh: -3%

How did Cc1cc(C2=CC(C)(c3cc(C)oc3C)Nc3nc(C(F)(F)F)nn32)c(C)o1 (stereo unspecified) do in these assays?
Cruzain inh Det: 3%; Cruzain noTriton: inconclusive; NS1 inh: 18µM*; Flu NS1 inh: 7

Results for CC(C)CNC(=O)CCCc1ccccc1 ?
Cruzain inh Det: 3%; Cruzain noTriton: -1%; NS1 inh: -9%

How did COC(=O)C(O)(c1c(C)[nH]n(-c2ccccc2)c1=O)C(F)(F)F (stereo unspecified) do in these assays?
Cruzain inh Det: 1%; Cruzain noTriton: -3%; NS1 inh: 8.9µM*; Flu NS1 inh: inconclusive
